# ERG-DNA inh: qHTS for Small Molecule Inhibitors of the ERG Ets/DNA interaction; Transcriptional regulator ERG (Homo sapiens), P11308; fluorescence polarization, His-ERG Ets domain / labelled DNA; Potency, µM (highest dose often 76.9 µM), for inactives: at the highest dose FP activity, negative = inhibition, most hits filed as inhibitors; hit rate 0.028% among 370,000; AID 624246, 2012; active = well fitted inhibition curve with a large enough effect in the polarisation, with a control signal flat; inconclusive = small, poorly fitted or top-dose-only effect, or effect the other way, or a change in a side signal; inactive = no such curve, though single readings can be large or run the other way; the % refers to the polarisation;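 note: polarization taken with two DNA probes labelled with fluorescein and Texas red; potency is the fitted concentration of half-maximal effect; % of control where 0% means no effect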
#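 His-tagged ERG Ets domain (1 uM in the protein solution; 300mM KCl, 50mM Tris-HCl, 1mM EDTA, 1mM DTT, pH 7.5) received compound, then a probe mix of 5 nM fluorescein-DNA and 100nM Texas-615-DNA. Fluorescence polarization was read for both dyes.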
# TexasRed fluor: Total Fluorescence Counterscreen for Inhibitors of the Interaction of Thyroid Hormone Receptor and Steroid Receptor Coregulator 2 | Potency, µM (top dose mostly 106 µM), for the others: at the top dose fluorescence change, negative = quenching | AID 1479, 2009 | hit rate 0.29% among 280,000 | TRb/SRC2 Texas Red total fluorescence interference; active = well fitted curve in either direction with a large enough effect; inconclusive = small, poorly fitted or top-dose-only effect; note: potency is the fitted concentration of half-maximal effect; % is set by controls: 0 for no effect and ±100 for the full control effect
#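 Human TRβ ligand-binding domain (0.6 uM) and Texas Red SRC2 peptide (20 nM) in Tris buffer with 1 uM T3 and 5% DMSO were incubated with pinned compound for 5 hr at ambient temperature. Total fluorescence was computed as S + 2P (555/632 nm).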
# CBFb RUNX1 block: qHTS Assay for Compounds Blocking the Interaction Between CBF-beta and RUNX1 for the Treatment of Acute Myeloid Leukemia; Potency, µM (titrated, usually from 59.8 µM), for the others: at the highest dose activity, negative = inhibition, usual class: inhibitors; AlphaScreen CBFb-His/RUNX1-biotin binding, biochemical; 230,000 tested, under 10 active; Runt-related transcription factor 1 (Homo sapiens) + Core-binding factor subunit beta …; note: % of control where 0% means no effect
#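 Compounds were screened at multiple concentrations against a preformed CBF-beta(His)/RUNX1(biotin) complex (30 nM of each) for 15 min at room temperature, followed by 90 min with nickel and streptavidin beads and AlphaScreen reading.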
# TRb SRC2 PPI: qHTS for Inhibitors of the Interaction of Thyroid Hormone Receptor and Steroid Receptor Coregulator 2; hit rate 0.065% among 280,000; TRbeta-SRC2 peptide binding, fluorescence polarization; receptor liganded with 1 µM T3; Potency, µM (highest dose often 106 µM), inactives show at the highest dose activity change, negative = inhibition, most hits filed as inhibitors; AID 1469, 2008; Thyroid hormone receptor beta (Homo sapiens), P10828;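 note: potency is the fitted concentration of half-maximal effect; plate controls were bound peptide for no effect and peptide without receptor for full effect; nearly all actives have a fitted effect of over 50% in size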
# Target sequence (P10828 whole entry, looked up): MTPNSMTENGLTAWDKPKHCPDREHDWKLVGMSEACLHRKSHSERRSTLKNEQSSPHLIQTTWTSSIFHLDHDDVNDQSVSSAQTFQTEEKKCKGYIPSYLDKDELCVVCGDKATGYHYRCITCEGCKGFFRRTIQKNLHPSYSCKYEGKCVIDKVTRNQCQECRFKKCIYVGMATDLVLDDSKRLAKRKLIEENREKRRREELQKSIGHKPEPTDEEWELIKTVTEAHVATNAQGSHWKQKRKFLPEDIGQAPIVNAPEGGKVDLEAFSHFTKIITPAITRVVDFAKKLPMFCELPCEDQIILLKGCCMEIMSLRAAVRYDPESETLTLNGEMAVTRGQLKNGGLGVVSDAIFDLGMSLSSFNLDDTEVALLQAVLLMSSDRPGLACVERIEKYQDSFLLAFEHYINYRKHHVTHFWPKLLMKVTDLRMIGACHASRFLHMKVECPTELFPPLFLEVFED
#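 Each compound concentration gave % activity, normalized to unbound and bound Texas Red SRC2 controls, from polarization read after 5 hr ambient incubation with T3-loaded human TRb LBD.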
# RGS12 GoLoco inh: qHTS Assay for Inhibitors of RGS12 GoLoco Motif Activity (Red Fluorophore) | Guanine nucleotide-binding protein G(i) subunit alpha-1 (Homo sapiens), P63096 | Gai1:RGS12 GoLoco peptide FP, rhodamine, 10 min | Potency, µM (series often up to 61.6 µM), for the others: at the highest dose activity, negative = inhibition, most hits filed as inhibitors | hit rate 0.44% among 230,000; active = well fitted inhibition curve with a large enough effect, not every such curve was filed as active; inactive = no such curve, though single readings can be large or run the other way; note: potency is the fitted concentration of half-maximal effect; % is set by controls: 0 for no effect and ±100 for the full control effect; nearly all actives have a fitted effect of over 30% in size
# * hit, by the source's call; ? = inconclusive; . = no result shown; ! = a repeat was not active; [ ] = remark or other dose. Many of the other results were omitted from the sample, so hits are more common in it than they were. Unless noted, calls come from the whole dose curve; as a rule, active = well fitted curve in the direction sought with a large enough effect; inconclusive = small, poorly fitted or top-dose-only effect, or another doubt; inactive = no such curve, though single readings can be large; an effect the other way counts as inactive or inconclusive.
SMILES,ERG-DNA inh,TexasRed fluor,CBFb RUNX1 block,TRb SRC2 PPI,RGS12 GoLoco inh
CC1CC(C)CN(C(=O)c2cccc(S(=O)(=O)NCc3ccccc3)c2)C1 (centres undefined),-17%,.,.,.,.
Cn1nnnc1SCCNCc1ccccc1OCc1ccccc1F,3%,10µM*[quencher],.,-4%,.
O=S(=O)(O)c1ccc(N=Nc2cc(S(=O)(=O)O)c3ccccc3c2O)c2ccccc12,.,100µM*[fluorescent],.,?,.
CC(=O)c1ccc(OCCNS(=O)(=O)c2ccc(-n3cnnn3)cc2)cc1,1%,.,.,.,.
CC(=O)OCC[n+]1c(C)n(-c2ccccc2)c2ccc(Cl)cc21,6%,1%,15%,-2%,8.9µM*
O=c1cc(-c2ccc(O)cc2)oc2cc(O)cc(O)c12,-11%,?,?,?,18µM*!
COc1ccc(C)cc1S(=O)(=O)Nc1cccc(-c2ccc(N3CCC(C)CC3)nn2)c1,2%,-2%,.,3%,.
CC(Cl)(Cl)C(=O)OCCOc1cc(Cl)c(Cl)cc1Cl,.,0%[201 µM],.,-3%[201 µM],.
Cc1ccc2nc(CN3CCN(C(=O)Nc4ccc(C)c(F)c4)CC3)oc2c1,1%,-1%,.,6%,.
Cc1ccc(-c2cn3c(n2)sc2cc(C(=O)NCc4cccs4)ccc23)cc1,-8%,3.2µM*[quencher],.,-15%,.
CCCCCCCCCCCCCCCO,.,-4%[201 µM],.,8%[201 µM],.
O=C1NC(=Nc2ccccc2)S/C1=C\c1cccs1,8%,-2%,-12%,8%,-1%
Cc1cccc(CN2CCC(CNC(=O)CSc3cc(=O)n(C)c4cc(Cl)ccc34)CC2)c1,-4%,-2%,16%,-3%,4%
Cc1ccc(NC(=O)CCCCCCCCCCC2COCCO2)c(C)c1 (centres undefined),.,0.025µM*[quencher],-5%,?,-9%
CN(C)c1ccc(C(c2ccccc2)c2ccc(N(C)C)cc2)cc1,.,1%[201 µM],.,7%[201 µM],.
C[n+]1ccccc1N1CCN(c2ccccc2Cl)CC1,16%,-1%[53 µM],7%,6%[53 µM],13µM*
O=C(NC(Cc1ccccc1)C(=O)O)C1CCCCC1 (centres undefined),-6%,1%,1%,0%,-11%
CCc1cccc(CC)c1NC(=O)c1c(C)oc2ccc(O)c(CN3CCN(C)CC3)c12,-1%,-9%,.,-3%,.
CS(=O)(=O)c1cc([N+](=O)[O-])c(Sc2nc3ccccc3[nH]2)c([N+](=O)[O-])c1,2%,-2%,2%,7%,7.9µM*
CC(C)c1cnc2c(c1SCC(=O)c1ccc(Cl)cc1)c(=O)n(C)c(=O)n2C,1%,-2%,.,-5%,.
CC(=O)Nc1ccc(Nc2c3c4c(cccc4n(C)c2=O)C(=O)c2ccccc2-3)cc1,-22%,1%,-28%,-2%,14µM*
O=C(O)c1cc2ccccc2cc1O,.,-6%[201 µM],.,1%[201 µM],.
CC(=O)c1cccc(NC(=O)COC(=O)COc2c(Cl)cc(Cl)c3ccc(C)nc23)c1,-10%,5%,-1%,-5%,5%
CCN(CC)c1ccc(C(=C2C=CC(=[N+](CC)Cc3cccc(S(=O)(=O)[O-])c3)C=C2)c2ccc(N(CC)Cc3cccc(S(=O)(=O)O)c3)cc2)cc1,.,11µM*[fluorescent],.,11µM*,.
CCNC(=O)c1c(NC(=O)Cc2coc3cc(C)cc(C)c23)sc2c1CCCC2,3%,7%,.,3%,.
O=C(Cn1c2[n+](c3ccc(C(F)(F)F)cc31)CCCCC2)Nc1ccccc1,0%,-4%,-9%,-12%,3.2µM*
O=c1oc2ccccc2c2oc3cc(O)c(O)cc3c12,14%,-14%,-16%,9%,-2%
CCc1ccc(OC2=NS(=O)(=O)c3ccccc32)cc1,-2%,-3%,-3%,3%,12%
C[N+]1(CC2COC3(CCCCC3)O2)CCCC1 (centres undefined),13%,0%,-3%,1%,10µM*
COc1cccc(C(=O)Nc2nnc(S(=O)(=O)N3CCCC3)s2)c1,7%,-16%,.,0%,.

# From PubChem BioAssay
